The structures appear in SMILES notation. Out of some 2,100 compounds screened, about 760 (36%) were called active.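 Rule for the calls: active = thallium-flux fluorescence traces judged by eye to show enhanced or reduced glutamate response, manual score 1 or -1, so both directions (some results past the limit were not filed as active); inactive = the rest, including fluorescent or raised-baseline compounds.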 These entries were drawn from the full list.

The nature of this assay: non-GIRK thallium flux modulation in mGlu8 cells, confirmation, counter-screen for GIRK activator project, cell-based, HEK-293 rmGlu8, no GIRK (AID 623868).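 Note: extra codes mark interference with 3 for fluorescent and 4 for baseline rise.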 The note with it: thallium flux fluorescence, at 10 µM, actives lie on both sides, codes: 1 enhancer, -1 blocker, 0 none, thallium stimulus containing EC20 glutamate.
In the case of `Cc1ccc(NC(=O)Cc2ccccc2Cl)cc1S(=O)(=O)N(C)C`, the manual score is 0 (inactive).

As to `COC(=O)COn1c(SC(C)C)nc2ccccc2c1=O`, the manual score is 0 (inactive).

Consider `CCN(C(=O)CSc1nc2ccccc2n1CCc1ccccc1)C1CCS(=O)(=O)C1` (stereo unspecified), for which the manual score is 0 (inactive).

In the case of `COc1cccc(NC(=O)CSc2nnc(-c3ccoc3C)n2-c2ccccc2)c1`, the manual score is 0 (inactive).

On to `CCC1CCCCN1C(=S)NC(=O)c1ccc([N+](=O)[O-])cc1` (stereo unspecified), for which the manual score is 1 (active).

For `CN(C)S(=O)(=O)c1cccc(NC(=O)Cc2ccc(Cl)cc2)c1`, the manual score is 0 (inactive).

Consider `Fc1ccc(/C=N/NC(=S)Nc2ccc(Cl)cc2)cc1F`, for which the manual score was 1 (active).

Take `O=C1c2ccccc2C(Nc2ccc3c(c2)OCCO3)N1Cc1ccccc1` (stereo unspecified): the manual score was 0 (inactive).

As for `COc1ccc(C/C(C)=N/NC(=S)Nc2ccccc2)cc1`, the manual score was 1 (active).

For `Cc1ccc(C(=O)c2ccc(N3CCOCC3)c(F)c2)cc1`, the manual score is 0 (inactive).

As for `O=c1c2ccccc2c(C=NCc2ccccn2)c(O)n1-c1ccccc1`, the manual score is 0 (inactive).

`O=C(Nc1nnc(-c2cccs2)o1)c1cccc(C(F)(F)F)c1`: the manual score was 1 (active).

`FC(F)(F)c1cccc(NC(=S)NC2CCCC2)c1`: the manual score was 0 (inactive).

Take `NC(=O)c1noc(C(=O)N(CC(=O)NC2CCCC2)Cc2ccc3c(c2)OCO3)c1N`: the manual score was 0 (inactive).

Take `O=C(Nc1ccc(F)cc1)c1cccc2c1C(=O)N(Cc1ccccn1)C2`: the manual score was 0 (inactive).

Consider `CC(c1ccc(Cl)cc1)n1c(-c2ccc3ccccc3n2)n[nH]c1=S` (stereo unspecified), for which the manual score was 1 (active).

As for `COc1ccc(/C=C/C(=O)N2CCN(S(=O)(=O)/C=C/c3ccccc3)CC2)cc1OC`, the manual score was 0 (inactive).

In the case of `CCCc1ccc(C(=O)N2CCN(c3ccccc3OCC)CC2)cc1`, the manual score is -1 (active).

As to `Brc1ccccc1-c1nnc2sc(-c3ccc4c(c3)OCCO4)nn12`, the manual score was -1 (active).

With `COc1ccc(-c2nn(-c3ccccc3)cc2/C=N/n2cnnc2)cc1OC`, the manual score is 0 (inactive).

In the case of `CC(C)C(=O)Nc1nnn(C)n1`, the manual score was 0 (inactive).

Consider `O=C(NNS(=O)(=O)c1ccccc1F)c1cccc(S(=O)(=O)N2CCOCC2)c1`, for which the manual score is 0 (inactive).

Turning to `CC1CCN(c2ccccc2NC(=S)NC(=O)c2ccco2)CC1`, the manual score is 1 (active).

On to `Cc1ccc(OCC(=O)N/N=C\c2ccc(-c3cccc(C(=O)O)c3)o2)c(C)c1`, for which the manual score is 0 (inactive).

On to `O=C(NC(=S)N1CCN(c2c(Cl)cccc2[N+](=O)[O-])CC1)c1cccs1`, for which the manual score is 1 (active).

Regarding `CCOc1ccccc1OCCCCCc1c(C)n[nH]c1C`, the manual score was 0 (inactive).

`O=C(CN1CCCCC1)Nc1cccc(Oc2ccccc2)c1`: the manual score is 0 (inactive).

As for `CCOC(=O)/C(C#N)=C/C1=C(N2CCCC2)CC(C)(C)OC1`, the manual score is 0 (inactive).

Regarding `S=C(NCc1ccco1)N/N=C/c1ccc(Cl)cc1`, the manual score was 1 (active).

With `O=C(Cc1ccccc1)NC(=S)Nc1cccc(C(F)(F)F)c1`, the manual score was 0 (inactive).

For the compound `Cc1ccc(NC(=O)Cc2c(Cl)cccc2Cl)cc1S(=O)(=O)N(C)C`, the manual score is 0 (inactive).

In the case of `CCOc1ccccc1Cn1c(=O)oc2ccc(C)cc21`, the manual score was 0 (inactive).

Turning to `CC1=NN(c2ccccc2)C(=O)C1C(=O)c1ccc(Cl)cc1` (stereo unspecified), the manual score is 1 (active).

`Oc1c(Cl)cc(Cl)c2c1NCCC2`: the manual score was 0 (inactive).

As for `O=C(NC(=S)Nc1ccccc1)c1csnn1`, the manual score is 1 (active).

With `CC(/C=C\c1cccnc1)=C/C(=O)O`, the manual score is 0 (inactive).

With `Cc1ccc(NC(=O)CSC(N)=O)cc1Cl`, the manual score was 0 (inactive).

In the case of `COC(=O)c1sc(NC(=S)NC(=O)c2cccc(C)c2)nc1C`, the manual score is 1 (active).

For the compound `O=C(NNc1ncc(C(F)(F)F)cc1Cl)c1c(Cl)cccc1Cl`, the manual score was 0.5 (inactive).

Consider `COc1cccc(-n2c(SCC(=O)NCCC3=CCCCC3)nc3n[nH]c(C)c3c2=N)c1`, for which the manual score is 0 (inactive).

In the case of `NS(=O)(=O)c1ccc(S(=O)(=O)N2CCCC2)cc1`, the manual score was 0 (inactive).

For `CC(C)OCCCNC(=O)c1cccc(NC(=O)c2ccccc2)c1`, the manual score was 0 (inactive).

Regarding `Cc1ccc(/C=N/n2c(-c3cccs3)n[nH]c2=S)cc1`, the manual score was 1 (active).

For `O=c1cc(CN2CCOCC2)nc(C2CC2)[nH]1`, the manual score was 0 (inactive).

As to `O=c1c2ccc(Cl)cc2nc(-c2cccc(C(F)(F)F)c2)n1O`, the manual score is 1 (active).

Consider `CN(C)S(=O)(=O)c1ccc(C(=O)Nc2nnc(-c3ccc4c(c3)CCCC4)o2)cc1`, for which the manual score was 0 (inactive).

With `Cc1onc(-c2ccccc2)c1C(=O)NC(=S)Nc1sc2c(c1C#N)CCCC2`, the manual score was 1 (active).

With `O=C(NC(=S)N1CCCc2ccccc21)c1ccc([N+](=O)[O-])cc1`, the manual score is 1 (active).

For `O=C(CCCc1nc(-c2ccc(Cl)cc2)no1)N1CCOCC1`, the manual score is 0 (inactive).

With `CCCCN(CCCC)C(=S)NC(=O)c1ccccc1Cl`, the manual score is 1 (active).

In the case of `C/C(=N/NC(=O)c1cc(Cl)ccc1O)C12CC3CC(CC(C3)C1)C2`, the manual score was 0 (inactive).

For the compound `O=C(N/N=C\c1cc(Br)c(Br)o1)c1cncc(Br)c1`, the manual score was 1 (active).

For the compound `S=c1[nH]nc(-c2ccccn2)n1/N=C/c1ccc(Br)s1`, the manual score was 1 (active).

As to `Cc1ccc(NC(=O)c2cc(NC(=O)CCC(=O)O)ccc2N2CCCCC2)cc1`, the manual score is 0 (inactive).

For `COc1ccc(C2c3ccc4ccccc4c3Oc3ncn(CCN4CCOCC4)c(=N)c32)cc1` (stereo unspecified), the manual score is 0 (inactive).

Consider `CC12CCC(C(=O)N(CSC(=S)N/N=C\c3ccccc3Cl)C1=O)C2(C)C` (stereo unspecified), for which the manual score is 1 (active).

On to `CCOC(=O)c1ccc(NC(=S)NC2CCCC2)cc1`, for which the manual score is 0 (inactive).

For the compound `Cc1cccc2cc(/C=C3\N=C(c4ccccc4)OC3=O)c(N3CCOCC3)nc12`, the manual score was 3 (inactive).

On to `CCS(=O)(=O)Nc1ccc(-c2nnc(SCC(=O)c3ccc(NC(C)=O)c(OC)c3)o2)cc1`, for which the manual score was 0 (inactive).

As for `CCOC(=O)c1cccc(NC(=O)CSc2nnc(-c3cccnc3)n2C)c1`, the manual score was -1 (active).

Take `Fc1cc(F)c2nc(Nc3nc4c(F)cccc4s3)sc2c1`: the manual score was 1 (active).

In the case of `O=C(NC(=S)N1CCc2ccccc21)c1ccccc1`, the manual score is 1 (active).

Regarding `Cc1ccc(C(=O)Nc2cnc3ccccn3c2=O)cc1`, the manual score is 0 (inactive).

Turning to `O=C(Nc1ccc(-c2nc3ccccc3o2)cc1)c1cc(-n2cnnc2)ccc1Cl`, the manual score was 0 (inactive).

Turning to `CCOC(=O)c1ccc(NC(=O)Nc2ccc(OC)c(OC)c2)cc1`, the manual score is 0 (inactive).

For `O=c1[nH]c(SCc2ccccc2Cl)nc2c1CCCC2`, the manual score was 0 (inactive).

As to `CCOC(=O)c1ccccc1NC(=O)CSc1nnc(Cc2cccn2C)n1-c1ccc(C)cc1`, the manual score is -1 (active).

Regarding `Cc1ccccc1-c1nc(CN2CCC(C(=O)NCCCN3CC(C)CC(C)C3)CC2)c(C)o1` (stereo unspecified), the manual score was 0 (inactive).

Turning to `CCOc1ccc(C(C)=O)cc1N1C(=O)C2C(C1=O)C1C=CC2C12CC2` (stereo unspecified), the manual score is 0 (inactive).

For `CCOC(=O)N1CCN(C(=O)CN(Cc2ccccc2)S(=O)(=O)c2ccc(OC)c(C)c2)CC1`, the manual score is 0 (inactive).

For the compound `COC(=O)c1ccc(CSc2nnc(Nc3ccccc3OC)s2)o1`, the manual score was 0 (inactive).

On to `COc1ccc2nc3oc(C(=O)Nc4ccc(OC)c(OC)c4)cc3cc2c1`, for which the manual score is 0 (inactive).

Consider `CCc1cc(C(N)=O)c(NC(=O)c2ccc(OC)cc2)s1`, for which the manual score was 0 (inactive).

With `CC(C)c1nc(N2CCN(C(=O)c3ccccc3)CC2)c(C#N)c2c1COC(C)(C)C2`, the manual score was 0 (inactive).

In the case of `CC(C)OC(=O)/C(=C/c1cccnc1)NC(=O)c1ccccc1`, the manual score was 0 (inactive).

In the case of `Cc1ccc2nc(NCc3ccccc3)[nH]c2c1`, the manual score is 0 (inactive).

As for `O=C(Nc1ccc2[nH]c(=S)sc2c1)c1ccccc1`, the manual score was 1 (active).

For the compound `COc1cc(Cl)cc2c1Sc1ccccc1/C2=C/CCN(C)C`, the manual score is 0 (inactive).

As to `CCn1c(=O)c(C(=O)NCCCO)c(O)c2ccccc21`, the manual score was 0 (inactive).

With `Cc1ccc2cccc(NC(=S)NC(=O)c3ccnn3C)c2n1`, the manual score was 0 (inactive).

For `CCOC(=O)c1c(NC(=O)CSc2nnc(-c3ccncc3)n2Cc2ccco2)sc(C(C)=O)c1C`, the manual score was -1 (active).

Turning to `CC1CN(C(=O)C2CCCCC2)C(C)CN1C(=O)C1CCCCC1` (stereo unspecified), the manual score was 0 (inactive).

With `Cc1c(C(=O)N2CCc3ccccc32)oc2c1C(=O)CC(C)(C)C2`, the manual score is 0 (inactive).

As for `CCOc1ccc(N2C(=O)/C(=C/c3cc(OC)c(OC)c(OC)c3)N(CC(=O)OC)C2=S)cc1`, the manual score was 0 (inactive).

Consider `CN(C)/C=C/C(=O)/C=C/c1cn(-c2ncc(C(F)(F)F)cc2Cl)c2ccccc12`, for which the manual score is 0 (inactive).

Regarding `Cc1cc([N+](=O)[O-])ccc1NC(=S)NC(=O)Cc1ccccc1`, the manual score is 1 (active).

With `O=C(N/N=C/c1ccccn1)c1ccc(Br)cc1`, the manual score is 1 (active).

`Cc1ccc(C)c(NC(=S)NNC(=O)c2cc3c(s2)CCC(C)C3)c1` (stereo unspecified): the manual score is 1 (active).

For the compound `COc1cccc(NC(=S)N/N=C2/CCCCc3ccccc32)c1`, the manual score is 1 (active).

As to `COc1ccc(-c2nnc(NC(=O)c3ccc(F)cc3)o2)cc1`, the manual score is 1 (active).

Regarding `CCOc1cc(C)nc(N2CCN(C3CCCCC3)CC2)n1`, the manual score is 0 (inactive).

Turning to `COC(=O)COc1ccc(S(=O)(=O)Nc2ccccc2C(=O)OC)cc1`, the manual score is -0.5 (inactive).

In the case of `CCCCn1c(NC(=O)c2ccccc2Cl)c(C#N)c2nc3ccccc3nc21`, the manual score is 0 (inactive).

For `O=c1oc(-c2ccc(Br)o2)nc2ccccc12`, the manual score was 0 (inactive).

On to `Cc1ccccc1/C=c1\s/c(=C\C(=O)C(C)(C)C)[nH]c1=O`, for which the manual score was 0.5 (inactive).

With `Cc1cccc(OCc2nnc(SCC(=O)N3CCc4ccccc43)n2C)c1`, the manual score was 0 (inactive).

Turning to `Clc1ccc2c(c1)-c1nnc(Br)n1-c1ccccc1S2`, the manual score was -1 (active).

On to `COC(=O)c1c(NC(=S)NC(=O)c2ccco2)sc2c1CCCC2`, for which the manual score is 0 (inactive).

For `Fc1ccccc1CNC(=S)Nc1ccc(Cl)cc1`, the manual score was 0 (inactive).

For the compound `COc1ccc(OC)c(S(=O)(=O)N(C)CC(=O)N2CCN(c3ccccc3F)CC2)c1`, the manual score is 0 (inactive).

Take `O=C(NC(=S)Nc1ccc(N2CCOCC2)cc1)c1ccco1`: the manual score is 1 (active).

For `COc1cc2c(C(=O)N3CCN(C4CCCCC4)CC3)cn(CC(C)C)c(=O)c2cc1OC`, the manual score was 0 (inactive).

As to `O=C(COC(=O)c1cccc(N2C(=O)c3ccccc3C2=O)c1)Nc1ccccc1`, the manual score is 0 (inactive).

With `O=C(CCCCn1c(=O)c2ccccc2n(CC(=O)NC2CCCC2)c1=O)NCc1ccco1`, the manual score was 0 (inactive).

Take `Cc1ccc(-c2nnc(SCC(=O)Nc3cccc(C(=O)N4CCOCC4)c3)n2C)cc1`: the manual score was 0 (inactive).

Take `CCOc1ccc(-c2nnc(NC(=O)CCCOc3cccc(C)c3)o2)cc1`: the manual score was 0 (inactive).

The record behind these values is PubChem BioAssay AID623868 (Vanderbilt High Throughput Screening Facility, 2012).
